Activity calls are given as the source filed them.

Albumin (Bos taurus), sequence (P02769 whole entry, looked up): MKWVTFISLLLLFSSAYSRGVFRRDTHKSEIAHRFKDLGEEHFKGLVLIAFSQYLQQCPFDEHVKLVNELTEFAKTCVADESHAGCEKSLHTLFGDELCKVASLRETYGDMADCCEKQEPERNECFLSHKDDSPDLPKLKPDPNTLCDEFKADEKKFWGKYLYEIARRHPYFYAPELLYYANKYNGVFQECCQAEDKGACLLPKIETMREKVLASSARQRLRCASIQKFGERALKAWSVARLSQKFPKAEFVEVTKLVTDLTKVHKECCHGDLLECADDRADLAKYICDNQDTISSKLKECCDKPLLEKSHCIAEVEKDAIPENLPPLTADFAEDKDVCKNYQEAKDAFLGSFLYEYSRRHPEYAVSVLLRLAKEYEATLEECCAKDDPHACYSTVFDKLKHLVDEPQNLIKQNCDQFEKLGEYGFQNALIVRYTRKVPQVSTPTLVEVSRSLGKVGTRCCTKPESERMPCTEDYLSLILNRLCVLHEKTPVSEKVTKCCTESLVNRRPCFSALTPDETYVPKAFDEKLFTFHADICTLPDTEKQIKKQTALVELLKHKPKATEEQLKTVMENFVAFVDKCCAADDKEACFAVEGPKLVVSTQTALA

One experiment addresses Albumin (Bos taurus) (UniProt P02769). The experiment in a line: bovine serum albumin binders on microarray, profiling panel, artefact control for SMM control protein annotation, biochemical, small-molecule microarray, Alexa647 label, 635/667 nm fluorescence (AID 1118).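 Note: score merges 667 nm emission intensity and signal-to-noise per printed compound spot.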 Conditions: BSA-A647 binding, fluorescence 635 nm, higher = more signal.
Turning to `O=C1C=C(c2ccccc2)C(=O)c2ccc([C@H]3Oc4ccccc4S(=O)(=O)N4CCC[C@@H]34)cc21`, the composite z-score is -0.878.

Molecule `Cc1ccc(S[C@]2(C(=O)NCC(F)(F)F)CC(=O)N(C3CCCCC3)[C@@H]2c2ccc(CO)cc2I)cc1` showed a composite z-score of 0.488.

As for `COc1ccc(C#Cc2ccc3c(c2)[C@]2(C(=O)N3)[C@H](c3ccc(O)cc3)N3[C@H](c4ccccc4)[C@H](c4ccccc4)OC(=O)[C@H]3[C@@H]2C(=O)O)cc1`, the composite z-score amounted to 0.496.

`COC(=O)[C@@]1(Cc2ccc(OC)cc2)[C@@H]2C(=CC(=O)[C@H]2CC(=O)C(=O)N(C)C)CN1C(=O)c1ccccc1` displayed a composite z-score of 0.982.

`CCOC(=O)c1ccc(NC(=O)O[C@H]2[C@H](OC(=O)Nc3ccc4c(c3)OCO4)[C@H](OC(=O)Nc3ccc4c(c3)OCO4)[C@@H](OC)O[C@@H]2CO)cc1`: the composite z-score was found to be 0.0541.

The molecule `C=CCN1Cc2ccccc2[C@H]2OC(c3ccc(OCCCO)cc3)=N[C@@]2(CC=C)C1=O` had a composite z-score of -0.405.

The molecule `CN(C)CCCNC(=O)[C@@]1(C)c2ccccc2C(=O)N(Cc2ccccc2)[C@H]1c1ccc(CO)cc1` returned a composite z-score of -1.05.

`CCCCCCCCCCC(O)C1C=CC2C(=O)N(C)C(=O)C2N1NC(=O)OC(C)(C)C` (centres undefined) yielded a composite z-score of 0.682.

Tested on in the next experiment: not listed separately
The experiment in a line: small-molecule microarray binders of probe aXIP, primary screen, biochemical, NeuroSMM set, 635/667 nm fluorescence (AID 1119).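 Note: probe is the protein aXip251-270 applied at 1 µg/mL to compound-printed slides; binding of probe to printed compounds measured as 667 nm fluorescence plus signal to noise.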 The note with it: higher = more signal, called active from +8 up or from −8 down.
`CN1C(=O)C2C=CC(C(O)C#Cc3ccccc3)N(Nc3ccccc3)C2C1=O` (centres undefined): the composite Z-score is -0.0662 (inactive).

As for `CN(C)c1ccc(C(O)C2C=CC3C(=O)N(c4ccccc4)C(=O)C3N2Nc2ccc([N+](=O)[O-])cc2)cc1` (centres undefined), the composite Z-score is 0.103 (inactive).

As for `CN(C)C(=O)[C@@]1(Cc2ccccc2CN=[N+]=[N-])N=C(c2ccc(OCCCO)cc2)O[C@H]1c1ccccc1CN=[N+]=[N-]`, the composite Z-score is 0.608 (inactive).

Regarding `O=C1OCC=C[C@H]2OC34C=CCN(Cn5nnc6ccccc65)C(=O)[C@H]3N(CCCO)C(=O)[C@@H]4[C@@H]12` (some centres undefined), the composite Z-score was -0.309 (inactive).

For `C[N+](C)(C)CCCCCCNC(=O)[C@H]1C[C@H]2C(=O)N[C@@H](Cc3ccccc3)C(=O)N2[C@H]1c1ccc(O)cc1`, the composite Z-score was -0.505 (inactive).

For the molecule `COCCOC(=O)N1C(=O)[C@@]2(c3cc(C#CCCO)ccc31)[C@H](C(=O)Nc1nc3ccccc3s1)[C@H]1C(=O)O[C@H](c3ccccc3)[C@H](c3ccccc3)N1[C@@H]2c1ccccc1OCCO`, the composite Z-score was 0.0088 (inactive).

With `COc1cc2c(cc1OC)CN(C(=O)[C@@H]1[C@H]3C(=O)O[C@H](c4ccccc4)[C@H](c4ccccc4)N3[C@H](c3ccc(OCCO)cc3)[C@@]13C(=O)Nc1ccc(C#CC4(O)CCCCCC4)cc13)CC2`, the composite Z-score is 0.266 (inactive).

Regarding `COc1cc(CO)cc(I)c1O[C@H]1C=C(C(=O)NCCO)C[C@@H](NCc2ccc(F)cc2)[C@@H]1O`, the composite Z-score is 0.328 (inactive).

`[N-]=[N+]=NCc1ccccc1C[C@@]1(C(=O)NCc2ccccc2)N=C(c2ccc(OCCCO)cc2)O[C@@H]1c1ccccc1N=[N+]=[N-]`: the composite Z-score was -0.126 (inactive).

Regarding `O=C(CS)NCCCCCNC(=O)[C@@H]1C[C@@H]2C(=O)N3CCC[C@H]3C(=O)N2[C@@H]1c1cccc(OCCO)c1`, the composite Z-score is 1.11 (inactive).

With `C=C(C)c1cc2c(c(CCCCCC)n1)[Si](C(C)C)(C(C)C)OC2`, the composite Z-score is -0.335 (inactive).

With `CCCCC(O)C1C=CC2C(=O)N(c3ccccc3)C(=O)C2N1Nc1ccc(C(C)C)cc1` (centres undefined), the composite Z-score was -0.535 (inactive).

As for `COCCOC(=O)N1C(=O)[C@@]2(c3cc(C#CC4=CCCCC4)ccc31)[C@H](c1ccc(OCCO)cc1)N1[C@H](c3ccccc3)[C@H](c3ccccc3)OC(=O)[C@H]1[C@@H]2C(=O)N1CCN(c2ncccn2)CC1`, the composite Z-score is -0.648 (inactive).

Take `C=C(COC)/C(=C/C[C@H](OC(C)=O)c1ccc(OCCO)cc1)c1cc(C(=O)OC)ccc1OC`: the composite Z-score is 0.835 (inactive).

On to `CC1CC/C=C\[C@H]2OC34C=CCN(c5ccc(Cl)cc5)C(=O)[C@H]3N(CCCCCO)C(=O)[C@]4(C)C2C(=O)O1` (some centres undefined), for which the composite Z-score is -0.0503 (inactive).

As to `CN1C(=O)C2C=CC(C(O)c3cccc(O)c3)N(Nc3ccccc3)C2C1=O` (centres undefined), the composite Z-score is 0.501 (inactive).

In the case of `O=C1NC(=O)C2C1C=CC(C(O)c1c(F)cccc1Cl)N2Nc1ccc(Cl)cc1Cl` (centres undefined), the composite Z-score is 0.122 (inactive).

With `COc1ccc([Si](C)(C)[C@@H]2[C@@H](CCO)O[C@]3(C(=O)N(Cc4ccc(N5CCCCC5=O)cc4)c4ccccc43)[C@H]2C)cc1`, the composite Z-score was 0.385 (inactive).

As to `C=CCC(OC(C)=O)[C@@H]1[C@@H](N(Cc2cc3ccccc3o2)C(=O)c2ccc(C)cc2)c2cc(OCCCO)ccc2N1C(=O)Cc1ccc(OC)cc1` (some centres undefined), the composite Z-score is 0.264 (inactive).

With `CCOc1cc(C(O)C2C=CC3C(=O)N(C)C(=O)C3N2Nc2ccccc2)ccc1O` (centres undefined), the composite Z-score was 0.765 (inactive).

For the molecule `O=C(CS)NCCCCCCNC(=O)[C@H]1C[C@H]2C(=O)N[C@@H](Cc3ccccc3)C(=O)N2[C@H]1c1ccc(O)cc1`, the composite Z-score is 0.578 (inactive).

In the case of `CC(c1ccccc1)C(O)C1C=CC2C(=O)N(c3ccccc3)C(=O)C2N1Nc1ccc([N+](=O)[O-])cc1` (centres undefined), the composite Z-score was -0.122 (inactive).

`COc1ccccc1CN1C(=O)c2ccccc2[C@@]2(Cc3ccccc3N(CC(F)(F)F)C2=O)[C@@H]1c1ccc(CO)cc1`: the composite Z-score is -0.137 (inactive).

As for `COC(=O)C(CC#Cc1ccc2c(c1)[C@]1(C(=O)N2)[C@H](C(=O)N2CCN(c3ncccn3)CC2)[C@H]2C(=O)O[C@H](c3ccccc3)[C@H](c3ccccc3)N2[C@@H]1c1ccc(OCCO)cc1)C(=O)OC`, the composite Z-score was -0.425 (inactive).

Regarding `[N-]=[N+]=Nc1ccccc1[C@@H]1OC(c2ccc(OCCCO)cc2)=N[C@]1(Cc1ccccc1)C(=O)NCC(O)CO` (some centres undefined), the composite Z-score was 0.66 (inactive).

For `Cc1cc(C)c(C(O)C2C=CC3C(=O)NC(=O)C3N2Nc2ccc(Cl)cc2Cl)c(C)c1` (centres undefined), the composite Z-score was 0.234 (inactive).

`COC(=O)c1c2oc(c1C(=O)OC)C(=O)N(Cc1ccccc1)Cc1cn(nn1)C[C@H](Cc1ccccc1)NC(=O)N[C@H](CO)CC2`: the composite Z-score is 0.535 (inactive).

For the molecule `C=CCNC(=O)[C@H]1[C@@H]2C(=O)O[C@@H](c3ccccc3)[C@@H](c3ccccc3)N2[C@@H](c2ccc(O)cc2)[C@]12C(=O)N(C(=O)OCCOC)c1ccccc12`, the composite Z-score is 0.255 (inactive).

In the case of `O=C1C=C(c2ccccc2)C(=O)c2ccc([C@H]3Oc4ccccc4S(=O)(=O)N4CCC[C@@H]34)cc21`, the composite Z-score is 0.159 (inactive).

Consider `Cc1ccc(S[C@]2(C(=O)NCC(F)(F)F)CC(=O)N(C3CCCCC3)[C@@H]2c2ccc(CO)cc2I)cc1`, for which the composite Z-score is -0.132 (inactive).

Turning to `COc1ccc(C#Cc2ccc3c(c2)[C@]2(C(=O)N3)[C@H](c3ccc(O)cc3)N3[C@H](c4ccccc4)[C@H](c4ccccc4)OC(=O)[C@H]3[C@@H]2C(=O)O)cc1`, the composite Z-score was 0.708 (inactive).

On to `COC(=O)[C@@]1(Cc2ccc(OC)cc2)[C@@H]2C(=CC(=O)[C@H]2CC(=O)C(=O)N(C)C)CN1C(=O)c1ccccc1`, for which the composite Z-score is -0.0238 (inactive).

For `CCOC(=O)c1ccc(NC(=O)O[C@H]2[C@H](OC(=O)Nc3ccc4c(c3)OCO4)[C@H](OC(=O)Nc3ccc4c(c3)OCO4)[C@@H](OC)O[C@@H]2CO)cc1`, the composite Z-score is 1.52 (inactive).

Take `C=CCN1Cc2ccccc2[C@H]2OC(c3ccc(OCCCO)cc3)=N[C@@]2(CC=C)C1=O`: the composite Z-score was 0.911 (inactive).

With `CN(C)CCCNC(=O)[C@@]1(C)c2ccccc2C(=O)N(Cc2ccccc2)[C@H]1c1ccc(CO)cc1`, the composite Z-score is -0.194 (inactive).

As to `CCCCCCCCCCC(O)C1C=CC2C(=O)N(C)C(=O)C2N1NC(=O)OC(C)(C)C` (centres undefined), the composite Z-score is 0.245 (inactive).

The record behind these values is PubChem BioAssay.
